Reference: PubChem BioAssay (Tox21)
Calls of active or inactive are those of the source. The call rests on the fitted dose curve; in most records, active means well fitted curve in the direction sought with a large enough effect in the repeat runs; inconclusive means weak or mixed curves; inactive means flat fitted curve, though single readings scatter.

Experiment: qHTS assay to test for compound auto fluorescence at 535 nm (green) in HepG2 cell free culture (AID 720686)
Conditions: Cell-free medium, green autofluorescence 485/535 nm; series mostly up to 91.3 µM; fluorescence, % of fluorescein control: at the top concentration
Description: U.S. Tox21 Program National Center for Advancing Translational Sciences [NCATS] NIH Chemical Genomics Center [NCGC] U.S. Environmental Protection Agency [EPA] National Institutes of Environmental Health Sciences [NIEHS] National Toxicology Program [NTP] U.S. Food and Drug Administration [FDA] Tox21 Assay Overview: Compound auto fluorescence often interferes with screening of the compound library against various biological targets and signaling pathways. Some of these compounds may have fluorophoric properties. Such properties may interfere with the assay outputs resulting in false positives and/or negatives. To decrease such complications and ensure the compound activities are relevant in terms of biological response, the Tox21 10K compound library was screened for auto fluorescence. From the fluorophores used as reporter signals in our screening assays, the auto fluorescence equivalencies of compounds against three fluorophores have been evaluated: Triamterene, Fluorescein and Rose Bengal sodium for blue, green and red fluorescence, respectively. The fluorescence intensities were measured using Excitation/Emission wavelengths at 405/460nm, 485/535nm and 540/590nm for blue, green and red labels, respectively. This assay includes the green fluorescence data.
Tox21 Assay Protocol Summary: 5 uL of culture medium (MEM containing 10% FBS) per well was dispensed into black wall/clear bottom 1536-well plates using a Multidrop Combi Dispenser (ThermoFisher Scientific, Waltham, MA). After 23 nL compound or DMSO vehicle was transferred into assay plate by a pintool work station (Kalypsys, San Diego, CA), fluorescence intensities in the assay plates were measured by an Envision (PerkinElmer, Shelton, CT) plate reader using three labels for measuring blue, green and red fluorescence at […] 460, 535 and 590nm respectively.
On the % scale 0 is the no-effect control and ±100 the full control effect.

| Structure (SMILES) | fluorescence, % of fluorescein control | outcome |
| --- | --- | --- |
| CCCCCCCC(=O)Cl | 0.0404% (inactive) | – |
| CC(=O)OCC1=C(C(=O)O)N2C(=O)[C@@H](N)[C@H]2SC1 | 0.161% [at 18.6 µM] (inactive) | – |
| O=C(O)C(Br)(Br)Br | -0.0367% (inactive) | – |
| CN(C)C(=O)Oc1cc(OC(=O)N(C)C)cc(C(O)CNC(C)(C)C)c1 (stereo not given) | -0.0661% [at 18.6 µM] (inactive) | – |
| NCCOS(=O)(=O)O | -0.0835% (inactive) | – |
| O=C/C=C/c1ccco1 | 0.103% (inactive) | – |
| Nc1c(Cl)c(F)nc(OCC(=O)O)c1Cl | -0.0544% (inactive) | – |
| CCc1cc(OC)c(C[C@H](C)N)cc1OC | -0.105% [at 95.7 µM] (inactive) | – |
| CCC1(c2ccccc2)C(=O)N(COC)C(=O)N(COC)C1=O | -0.0733% [at 46 µM] (inactive) | – |
| O=C(NC(O)C(Cl)(Cl)Cl)NC(O)C(Cl)(Cl)Cl (stereo not given) | -0.0065% [at 46 µM] (inactive) | – |
| CCNc1nc(Cl)nc(NC(C)(C)C)n1 | -0.0378% (inactive) | – |
| CC1NCCOC1c1ccccc1 (stereo not given) | 0.028% [at 46 µM] (inactive) | – |
| C=C1CC[C@@]2(O)[C@H]3Cc4ccc(O)c5c4[C@@]2(CCN3CC2CC2)[C@H]1O5 | 0.0396% [at 46 µM] (inactive) | – |
| NC(=O)CS(=O)C(c1ccccc1)c1ccccc1 (stereo not given) | -0.0045% [at 46 µM] (inactive) | – |
| O=C1CCCCC1Cl (stereo not given) | 0.0042% [at 95.7 µM] (inactive) | – |
| O=C(CCl)NCO | -0.048% (inactive) | – |
| COC1=CC(=O)O[C@@H](/C=C/c2ccccc2)C1 | 0.0494% [at 95.7 µM] (inactive) | – |
| CCOP(=S)(OCC)SCCl | 0.0091% (inactive) | – |
| CC(C)(C1CCC(O)CC1)C1CCC(O)CC1 (stereo not given) | 0.0555% (inactive) | – |
| Cc1ccc(-c2nc3ccc(C)cn3c2CC(=O)N(C)C)cc1 | 0.0077% [at 46 µM] (inactive) | – |

| Structure (SMILES) | fluorescence, % of fluorescein control | outcome |
| --- | --- | --- |
| CCCOc1nn(C(=O)NS(=O)(=O)c2ccccc2C(=O)OC)c(=O)n1C | 0.0383% (inactive) | – |
| Cc1cccc2sc3nncn3c12 | -0.0262% (inactive) | – |
| CCSC(=O)Cl | -0.0021% [at 95.7 µM] (inactive) | – |
| O=[N+]([O-])c1cccc(CCl)c1 | 0.114% [at 95.7 µM] (inactive) | – |
| O=C(Cl)OCc1ccccc1 | -0.0558% (inactive) | – |
| Clc1nc(Cl)nc(Nc2ccccc2Cl)n1 | -0.0116% (inactive) | – |
| CN1COCN(Cc2cnc(Cl)s2)/C1=N\[N+](=O)[O-] | 0.0374% (inactive) | – |
| CCOc1cc(OP(=S)(OC)OC)nc(CC)n1 | -0.0386% (inactive) | – |
| CC(C)(C)c1cc(O)ccc1O | – | inactive |
| O=C1CC(=O)NC(=O)N1 | 0.0165% (inactive) | – |
| COP(=O)(O)OC | 0.0411% [at 95.7 µM] (inactive) | – |
| COC(=O)c1ccccc1CS(=O)(=O)NC(=O)Nc1nc(OC)cc(OC)n1 | -0.153% (inactive) | – |
| ClCCCCCCCl | -0.0167% (inactive) | – |
| COc1cc(CC(C)N)cc(OC)c1OC (stereo not given) | -0.114% [at 95.7 µM] (inactive) | – |
| N[C@@H](Cc1ccc(Oc2cc(I)c(O)c(I)c2)c(I)c1)C(=O)O | 0.0957% [at 46 µM] (inactive) | – |
| O=C(O)C(F)(F)C(F)(F)C(F)(F)C(F)(F)C(F)(F)C(F)(F)F | -0.0577% (inactive) | – |
| CNC(=O)Oc1ccccc1C(C)C | -0.0268% (inactive) | – |
| CN(C)CCN(C)C | -0.0125% (inactive) | – |
| O=P(O)(O)CN(CP(=O)(O)O)CP(=O)(O)O | 0.0644% [at 18.6 µM] (inactive) | – |
| CCCCCCC(=O)CCCCCC/C=C/C[C@@H](O)[C@H](O)[C@@](N)(CO)C(=O)O | – | inactive |
